VACV mCherry inh: inhibitors of vaccinia virus infection (mCherry reporter signal). Vaccinia virus mCherry reporter infection, fluorescence. Potency, µM (top dose mostly 36.5 µM), actives largely listed as inhibitors. 0.63% of 310,000 active; calls by dose curve; tested in A549 cells; note: nearly all actives have a fitted effect of over 35% in size
HCV inhibitor: blocks hepatitis C virus | Potency, µM (titrated, usually from 41.8 µM), usual class: inhibitors | AID 651820 | Huh7.5.1 HCVcc-Cre infection, luciferase reporter, 44 h | 3.4% of 340,000 active
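Reporter virus HCVcc-Cre (~0.5 moi) infects cells exposed to compound; seeding density 1,000 cells/well with 4 h settling beforehand. Luminescence, 15 sec read, taken 44 h post-infection following a 15 min RT substrate incubation.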
Sm TGR block: blocks Schistosoma mansoni thioredoxin glutathione reductase. Q962Y6. purified TGR, DTNB reduction, TNB absorbance 405 nm. Potency, µM (series often up to 114 µM), actives largely listed as inhibitors. 3% of 360,000 active; note: nearly all actives have a fitted effect of over 60% in size
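First, TGR (20 nM dispensed) and NADPH were mixed with compound. Second, a 15 min room-temperature incubation followed. Third, further NADPH and then DTNB were added to start the reaction. Finally, TNB absorbance was monitored kinetically.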
FMDV antiviral: blocks foot and mouth disease virus; FMDV antiviral cell-based qHTS; Potency, µM (series often up to 57.9 µM), most hits filed as inhibitors; 1.2% of 410,000 active; AID 1159524; calls by dose curve; tested in HEK293T cells; note: read-out not given here; nearly all actives have a fitted effect of over 45% in size
VACV Venus inh: vaccinia inhibition (Venus reporter) | Vaccinia virus Venus reporter expression, fluorescence | Potency, µM (doses to about 36.5 µM), most hits filed as inhibitors | 0.46% of 330,000 active | AID 720580; calls by dose curve; tested in A549 cells; note: nearly all actives have a fitted effect of over 30% in size
HCMV inh: inhibitors of human cytomegalovirus. HFF cells, HCMV-luciferase reporter, 72 h; active compounds read low. activity change, negative = inhibition, % at 57.5 µM. 4.5% of 410,000 active; in the data active = activity change below about -60%; inconclusive = no clear call, values can overlap the other calls; inactive = above about -39%
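Human foreskin fibroblasts infected with luciferase-reporter HCMV at MOI 1 PFU/cell, compounds at two doses. Luciferase measured 72 h post infection; normalized to buffer-only basal and Salinomycin (10uM) controls.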
Of the large screens only hits and unclear results are named; the others gave an inactive call; ! = a repeat was not active. Shown are actives, neighbours in structure and some others; about 9.3% of the full set was active somewhere. Unless noted, calls come from the whole dose curve; as a rule, active = well fitted curve in the direction sought with a large enough effect; inconclusive = small, poorly fitted or top-dose-only effect, or another doubt; inactive = no such curve, though single readings can be large; an effect the other way counts as inactive or inconclusive.

CC[C@H](C)[C@@H]1OC(=O)[C@@H](C)[C@@H](CC)NC(=O)[C@H](C)N(C)C(=O)C(C)(C)C(=O)C(C)NC(=O)[C@H](Cc2ccccc2)N(C)C(=O)[C@H](C(C)C)N(C)C(=O)CNC(=O)[C@H](CC(C)C)N(C)C(=O)CNC1=O (some centres not stated)	VACV mCherry inh 2µM, VACV Venus inh 2.2µM (no result: HCV inhibitor, Sm TGR block, HCMV inh)
O=[N+]([O-])c1nn(-c2ccc3c(c2)OCCO3)n(O)c1=NC1CCCC1	HCV inhibitor 2.8µM
Cc1c(NC(=O)/C(C#N)=C/c2c(Oc3ccccc3)nc3ccccn3c2=O)c(=O)n(-c2ccccc2)n1C	FMDV antiviral inconclusive
CCOC(=O)c1cc2c(=O)n3ccccc3nc2n(CCOC)c1=NC(=O)C(C)(C)C	HCV inhibitor inconclusive (no result: VACV mCherry inh, VACV Venus inh)
CCN(c1ccc(OC)cc1)S(=O)(=O)c1ccc(-c2ccc(=O)[nH]n2)o1	HCMV inh -64 (no result: VACV mCherry inh, VACV Venus inh)
O=C(NC(=S)Nc1cccnc1)c1cccc(Cl)c1	none (no result: HCV inhibitor, Sm TGR block)
CCCCc1ccc(NC(=O)CSc2nc(=O)n(CCN(CC)CC)c3c2CCCC3)cc1	VACV mCherry inh inconclusive, HCV inhibitor inconclusive, VACV Venus inh inconclusive
NC(=O)c1nsc(C(=O)N(c2ccccc2F)C(C(=O)NCc2ccc(F)cc2)c2ccc(O)cc2)c1N (configuration not stated)	HCV inhibitor 3.5µM, HCMV inh -102
COc1ccc(CCNC(=O)c2ccc(-c3ccc([N+](=O)[O-])cc3Cl)o2)cc1OC	HCV inhibitor 7.08µM, FMDV antiviral 12.6µM
O=C1NC(=O)C(=Cc2ccc(Sc3ccccc3)o2)C(=O)N1	Sm TGR block 50µM, FMDV antiviral 22µM
Cc1ccc[n+](C(C)C(=O)c2ccc(-c3ccccc3)cc2)c1 (configuration not stated)	HCMV inh -98
COc1cc(NC(=O)CN2C(=O)C(=O)N(CC(C)C)C2=O)cc(OC)c1	HCV inhibitor inconclusive (no result: HCMV inh)
CCCNC(=O)Cn1c(=O)/c(=C/c2ccc(-c3ccc([N+](=O)[O-])cc3)o2)s/c1=C\C(=O)C(C)(C)C	VACV mCherry inh inconclusive, HCV inhibitor inconclusive, HCMV inh -95.7 (no result: Sm TGR block)
Nc1ccn(Cc2cccc(Cl)c2)n1	none
COC(=O)c1ccc(CSc2nc3ccccc3c(=O)n2-c2ccc(OC)c(OC)c2)o1	HCV inhibitor 10µM (no result: FMDV antiviral)
O=C(NCc1ccccc1F)C1CCCN(C(=O)Nc2ccccc2)C1 (configuration not stated)	none
Cc1ccc2nc(SCC(=O)Nc3ccc4c(c3)OCCO4)nc(=O)n2c1	none
COCCn1nnnc1C(c1ccccc1OC)N1CCN(c2ccccc2F)CC1 (configuration not stated)	VACV Venus inh inconclusive (no result: VACV mCherry inh)
CCN(CC)c1ccc(/C=C(\C#N)C(N)=O)cc1	VACV Venus inh inconclusive
Cc1cccc(-c2nc(CCNC(=O)c3ccco3)cs2)c1	HCMV inh -68! (no result: HCV inhibitor)
Cc1c(CN2CCC(CO)(Cc3cccc(C(F)(F)F)c3)CC2)c2ccccc2n1C	VACV mCherry inh inconclusive, HCV inhibitor inconclusive, VACV Venus inh inconclusive, HCMV inh -99
O=C(CC1S/C(=N/N=C2CCCCCC2)NC1=O)Nc1ccccc1F (configuration not stated)	none (no result: VACV mCherry inh, VACV Venus inh)
O=C(COC(=O)C1CC1)Nc1ccc2c(c1)OCO2	HCMV inh -97.8
COc1ccc(N2CCN(c3ncnc4scc(-c5ccc(F)cc5)c34)CC2)cc1	HCV inhibitor inconclusive, FMDV antiviral 28µM
Cc1nc(NCCc2ccccc2)c2oc3ccccc3c2n1	HCV inhibitor 10µM, FMDV antiviral inconclusive, HCMV inh -81 (no result: VACV mCherry inh, VACV Venus inh)
CCCCc1ccc(NC(=O)CSc2nc(=O)n3cc(C)ccc3n2)cc1	HCMV inh -67
COc1ccccc1C(=O)NC1CCCCCCC1	none (no result: VACV mCherry inh, VACV Venus inh)
CN(C)C(CNC(=O)c1ccc(Cl)c(S(=O)(=O)N2CCCCCC2)c1)c1ccccc1 (configuration not stated)	HCV inhibitor 6.3µM, FMDV antiviral inconclusive (no result: VACV mCherry inh, VACV Venus inh)
O=C(NCCc1csc(-c2ccc(Cl)cc2)n1)c1ccco1	HCV inhibitor 11µM, Sm TGR block inconclusive, FMDV antiviral inconclusive
CC(=O)c1cccc(NC(=S)NC(=O)c2cccc(Cl)c2)c1	Sm TGR block 40µM
O=C(CC12CC3CC(CC(Br)(C3)C1)C2)NCc1ccccc1	none
Cc1ccc(Nc2nc(-c3sc(NC(=O)c4cccc(Cl)c4)nc3C)cs2)cc1	none (no result: VACV mCherry inh, HCV inhibitor, FMDV antiviral, VACV Venus inh, HCMV inh)
Oc1ccc(Br)cc1CN1CCN(c2ccccc2)CC1	HCMV inh inconclusive (no result: VACV mCherry inh, VACV Venus inh)
c1ccc(N(c2ccccc2)c2nc(N3CCOCC3)nc(N3CCOCC3)n2)cc1	none (no result: VACV mCherry inh, HCV inhibitor, FMDV antiviral, VACV Venus inh, HCMV inh)
CC1(C)CC(=O)C(C=Nc2ccccc2Sc2ccccc2)=C(O)C1	FMDV antiviral inconclusive (no result: VACV mCherry inh, HCMV inh)
Cc1ccc(CNC(=O)c2ccc(Cn3nc(C)c(Cl)c3C)o2)cc1	Sm TGR block 25µM (no result: VACV mCherry inh)
O=C(NCc1ccco1)C1CC(c2c(Cl)cccc2Cl)=NO1 (configuration not stated)	HCV inhibitor inconclusive, Sm TGR block 40µM, VACV Venus inh inconclusive
COc1cc(C(=O)Oc2ccccc2/C=N/NC(=O)c2ccc(Cl)cc2Cl)cc(OC)c1OC	HCV inhibitor inconclusive, VACV Venus inh inconclusive, HCMV inh -100 (no result: VACV mCherry inh)
CC1CCN(S(=O)(=O)c2ccc([N+](=O)[O-])cc2)CC1	none
O=C(CSc1nnnn1-c1ccc(Cl)cc1)N1CCNC1=O	none (no result: Sm TGR block)
COc1ccc(Cl)cc1NC(=S)Nc1cccnc1	Sm TGR block 13µM
COc1ccc(CNS(=O)(=O)c2ccc(-c3ccc(=O)[nH]n3)o2)cc1	Sm TGR block 89µM (no result: VACV mCherry inh, VACV Venus inh)
O=C(CSc1nc(-c2cccs2)cc(C(F)(F)F)n1)Nc1cc(OCC(F)(F)F)cc([N+](=O)[O-])c1	HCV inhibitor inconclusive, FMDV antiviral inconclusive, HCMV inh inconclusive
CN1C(=O)/C(=C/c2ccccc2Cl)Sc2ccc(C(=O)N3CCCC3)cc21	HCV inhibitor inconclusive, HCMV inh inconclusive (no result: VACV mCherry inh, VACV Venus inh)
CCCCn1c(N)c(N(CCOC)C(=O)c2cc3c(s2)CCC(C)C3)c(=O)[nH]c1=O (configuration not stated)	HCV inhibitor inconclusive
O=C(CSc1nnc(-c2ccc(Cl)cc2)n1Cc1ccco1)c1cccs1	Sm TGR block 28µM (no result: FMDV antiviral)
Fc1ccccc1NC(=S)Nc1cccnc1	Sm TGR block 16µM
CN(C)c1ccc(C(c2nnnn2C(C)(C)C)N2CCN(C(=O)c3ccco3)CC2)cc1 (configuration not stated)	Sm TGR block 16µM (no result: VACV mCherry inh)
COc1ccc2[nH]c(=O)c(C(c3nnnn3CC3CCCO3)N3CCc4ccccc4C3)cc2c1 (configuration not stated)	Sm TGR block inconclusive (no result: VACV mCherry inh, VACV Venus inh)
COc1ccc(F)cc1CN1CCN(c2ncnc3scc(-c4ccccc4)c23)CC1	HCV inhibitor inconclusive, FMDV antiviral inconclusive, HCMV inh -75
Cc1cccc(N2CN(Cc3cccnc3)CNC2=S)c1	none
CSc1cccc(NC(=O)C2CCN(S(=O)(=O)c3ccc(F)cc3)CC2)c1	HCV inhibitor 11µM, VACV Venus inh inconclusive (no result: FMDV antiviral)
CC(C)(C)NC(=O)C(c1ccncc1)N(Cc1ccco1)C(=O)c1ccc(-c2ccccc2)[nH]1 (configuration not stated)	Sm TGR block 10µM
CC(C)c1ccc(Nc2cc(C(=O)NCc3cccs3)c3ccccc3n2)cc1	none (no result: HCV inhibitor)
COCCN1C(=O)CS/C1=C(/C#N)C(=O)NCc1ccco1	HCMV inh -84
Cc1ccccc1Nc1nnc(SCC(=O)c2ccc(O)cc2O)s1	none
